Assay results: PubChem BioAssay (NCATS)
Records with an inconclusive call do not appear. Active and inactive are the calls of the source. Unless noted, the call rests on the fitted dose curve. Starred links: 1 amine or outer side, 2 acyl side, 3 side chain; linkers in the order of their positions; H or OH if unused. Positions of bridges follow the written chain, without caps; N, C: chain ends. Non-standard residues stand in square brackets, D forms with d. Residues, ends and D or L forms follow the SMILES beside them. ξ: configuration not given here. *: point of attachment. ΔAla(3-NHCONH2) = NC(=O)NC=C(N)C(=O)O; X1 = NC1=NCCC(C(N[*:1])C(=O)[*:2])N1; ξβ3hOrn = NCCCC(N)CC(=O)*; Dap = NC[CH](N)C(=O)O

Columns and labels:
[1] = qHTS for Inhibitors of the Functional Ribonucleoprotein Complex (vRNP) of Lassa (LASV) Arenavirus: LASV Primary Screen - GLuc reporter signal (AID 1347082; calls by dose curve; tested in HEK293 reporter line; further: nearly all actives have a fitted effect of over 60% in size)
[2] = qHTS for Inhibitors of the Functional Ribonucleoprotein Complex (vRNP) of Lassa (LASV) Arenavirus: Viability assay - alamar blue signal for LASV Primary Screen (AID 1347083; calls by dose curve; tested in HEK293 reporter line; further: nearly all actives have a fitted effect of over 80% in size)
[3] = qHTS for Inhibitors of the Functional Ribonucleoprotein Complex (vRNP) of Lymphocytic Choriomeningitis Arenaviruses (LCMV): Viability assay - alamar blue signal for LCMV Primary Screen (AID 1347085; calls by dose curve; tested in HEK293 reporter line; further: nearly all actives have a fitted effect of over 80% in size)
[4] = molecular target: Nucleoprotein (Lymphocytic choriomeningitis virus (strain Armstrong)) (UniProt P09992); assay: qHTS for Inhibitors of the Functional Ribonucleoprotein Complex (vRNP) of Lymphocytic Choriomeningitis Arenaviruses (LCMV): LCMV Primary Screen - GLuc reporter signal (AID 1347086); further: nearly all actives have a fitted effect of over 70% in size
Sequence of Nucleoprotein (Lymphocytic choriomeningitis virus (strain Armstrong)) (P09992 whole entry, looked up): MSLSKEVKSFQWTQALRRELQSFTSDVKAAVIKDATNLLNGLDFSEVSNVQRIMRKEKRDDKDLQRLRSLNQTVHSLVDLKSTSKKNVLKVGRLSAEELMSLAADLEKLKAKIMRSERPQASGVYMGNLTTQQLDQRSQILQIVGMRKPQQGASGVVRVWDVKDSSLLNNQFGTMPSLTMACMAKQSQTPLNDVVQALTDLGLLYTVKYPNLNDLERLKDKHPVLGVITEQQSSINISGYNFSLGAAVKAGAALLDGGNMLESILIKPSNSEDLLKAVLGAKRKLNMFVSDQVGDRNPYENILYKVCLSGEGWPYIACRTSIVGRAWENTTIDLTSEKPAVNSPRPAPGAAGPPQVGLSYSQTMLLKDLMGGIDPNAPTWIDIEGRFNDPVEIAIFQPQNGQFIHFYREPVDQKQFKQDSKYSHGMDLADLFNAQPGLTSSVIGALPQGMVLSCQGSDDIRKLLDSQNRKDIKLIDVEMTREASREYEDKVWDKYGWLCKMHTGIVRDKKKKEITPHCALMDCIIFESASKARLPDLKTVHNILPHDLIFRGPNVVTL
Further: series mostly up to about 57 µM.
On the % scale 0 is the no-effect control and ±100 the full control effect.

O=C(NCCN1CCOCC1)c1ccc(Cl)cc1
inactive: Potency [1] | Potency [2] | Potency [3] | Potency [4]

CC(C)NCC(O)COc1ccc(CCOCC2CC2)cc1 (configuration not stated)
inactive: Potency [1] | Potency [2] | Potency [3] | Potency [4]

CCOC(=O)[C@H](CCc1ccccc1)N[C@@H](C)C(=O)N1Cc2cc(OC)c(OC)cc2C[C@H]1C(=O)O
inactive: Potency [1] | Potency [2] | Potency [3] | Potency [4]

CC(=O)O[C@]1(C(C)=O)CC[C@H]2[C@@H]3C=C(C)C4=CC(=O)CC[C@]4(C)[C@H]3CC[C@@]21C
inactive: Potency [1] | Potency [2] | Potency [3] | Potency [4]

CN(C)CCC=C1c2ccccc2C=Cc2ccccc21
inactive: Potency [1] | Potency [2] | Potency [3] | Potency [4]

CN(C)/N=N/c1nc[nH]c1C(N)=O
inactive: Potency [1] | Potency [2] | Potency [3] | Potency [4]

Cc1ncc([N+](=O)[O-])n1CCO
inactive: Potency [1] | Potency [2] | Potency [3] | Potency [4]

Cc1ccc(C)c(OCCCC(C)(C)C(=O)O)c1
inactive: Potency [1] | Potency [2] | Potency [3] | Potency [4]

CC(C)(C)C(=O)OCOP(=O)(COCCn1cnc2c(N)ncnc21)OCOC(=O)C(C)(C)C
inactive: Potency [1] | Potency [2] | Potency [3] | Potency [4]

CCCCCOC(=O)Nc1nc(=O)n([C@@H]2O[C@H](C)[C@@H](O)[C@H]2O)cc1F
inactive: Potency [1] | Potency [2] | Potency [3] | Potency [4]

CN(C)c1ccc(O)c2c1C[C@H]1C[C@H]3[C@H](N(C)C)C(=O)C(C(N)=O)=C(O)[C@@]3(O)C(=O)C1=C2O
inactive: Potency [1] | Potency [2] | Potency [3] | Potency [4]

CCOC(=O)c1ncn2c1CN(C)C(=O)c1cc(F)ccc1-2
inactive: Potency [1] | Potency [2] | Potency [3] | Potency [4]

C=C[C@H]1CN2CC[C@H]1C[C@@H]2[C@@H](O)c1ccnc2ccc(OC)cc12
inactive: Potency [1] | Potency [2] | Potency [3] | Potency [4]

CCOC(=O)C1=C(C)NC(C)=C(C(=O)OC)C1c1cccc(Cl)c1Cl (configuration not stated)
inactive: Potency [1] | Potency [2] | Potency [3] | Potency [4]

CN(CCOc1ccc(CC2SC(=O)NC2=O)cc1)c1ccccn1 (configuration not stated)
inactive: Potency [1] | Potency [2] | Potency [3] | Potency [4]

COC(=O)[C@@H]1CC2=CC(=O)CC[C@]2(C)[C@@]23O[C@@H]2C[C@@]2(C)[C@@H](CC[C@@]24CCC(=O)O4)[C@H]13
inactive: Potency [1] | Potency [2] | Potency [3] | Potency [4]

CCCC(=O)Nc1ccc(OCC(O)CNC(C)C)c(C(C)=O)c1 (configuration not stated)
inactive: Potency [1] | Potency [2] | Potency [3] | Potency [4]

CC(=O)Oc1ccccc1C(=O)Nc1ncc([N+](=O)[O-])s1
inactive: Potency [1] | Potency [2] | Potency [3] | Potency [4]

CN(C)[C@@H]1C(=O)C(C(N)=O)=C(O)[C@@]2(O)C(=O)C3=C(O)c4c(O)ccc(Cl)c4[C@@H](O)[C@H]3C[C@@H]12
inactive: Potency [1] | Potency [2] | Potency [3] | Potency [4]

CNCCCN1c2ccccc2CCc2ccccc21
inactive: Potency [1] | Potency [2] | Potency [3] | Potency [4]

O=C1CCc2cc(OCCCCc3nnnn3C3CCCCC3)ccc2N1
inactive: Potency [1] | Potency [2] | Potency [3] | Potency [4]

COc1cc(NC(C)CCCN)c2ncccc2c1 (configuration not stated)
inactive: Potency [1] | Potency [2] | Potency [3] | Potency [4]

OCCN1CCN(CCCN2c3ccccc3Sc3ccc(C(F)(F)F)cc32)CC1
inactive: Potency [1] | Potency [2] | Potency [3] | Potency [4]

CN1CCN(CCCN2c3ccccc3Sc3ccc(C(F)(F)F)cc32)CC1
inactive: Potency [1] | Potency [2] | Potency [3] | Potency [4]

CO[C@H]1C=CO[C@@]2(C)Oc3c(C)c(O)c4c(O)c(c(/C=N/N5CCN(C)CC5)c(O)c4c3C2=O)NC(=O)/C(C)=C\C=C[C@H](C)[C@H](O)[C@@H](C)[C@@H](O)[C@@H](C)[C@H](OC(C)=O)[C@@H]1C
inactive: Potency [1] | Potency [2] | Potency [3] | Potency [4]

COc1cc(C(C)=O)ccc1OCCCN1CCC(c2noc3cc(F)ccc23)CC1
inactive: Potency [1] | Potency [2] | Potency [3] | Potency [4]

CN1CCN(C(c2ccccc2)c2ccccc2)CC1
inactive: Potency [1] | Potency [2] | Potency [3] | Potency [4]

Cc1cnc(C(=O)NCCc2ccc(S(=O)(=O)NC(=O)NC3CCCCC3)cc2)cn1
inactive: Potency [1] | Potency [2] | Potency [3] | Potency [4]

CCn1cc(C(=O)O)c(=O)c2ccc(C)nc21
inactive: Potency [1] | Potency [2] | Potency [3] | Potency [4]

NC(=O)c1cn(Cc2c(F)cccc2F)nn1
inactive: Potency [1] | Potency [2] | Potency [3] | Potency [4]

CN(C/C=C/C#CC(C)(C)C)Cc1cccc2ccccc12
inactive: Potency [1] | Potency [2] | Potency [3] | Potency [4]

O=C(O)c1cn(C2CC2)c2cc(N3CCNCC3)c(F)cc2c1=O
inactive: Potency [1] | Potency [2] | Potency [3] | Potency [4]

NCCCC(N)CC(=O)NCC1NC(=O)C(CO)NC(=O)C(N)CNC(=O)C(C2CCN=C(N)N2)NC(=O)C(=CNC(N)=O)NC1=O (stereo not drawn) (H-[Dap]S[Dap](ξβ3hOrn)[ΔAla(3-NHCONH2)][X1]; lactam 1-C; configuration not given here)
inactive: activity change, negative = inhibition [1] 2.05% [at 0.757 µM] | activity change, negative = reduced viability [2] -7.39% [at 0.757 µM] | activity change, negative = lower viability [3] -4.22% [at 0.757 µM] | activity change, negative = inhibition [4] -2.08% [at 0.757 µM]
